Compound activity: PubChem, Buhrlage Lab, Dana-Farber Cancer Institute and Novartis Institutes for BioMedical Research (Cambridge, Mass)
Rows were chosen to be rich in hits. Some 14% of all compounds tested hit in one or more screens of this group.
USP17 inh: inhibitors of human USP17 deubiquitinase; purified USP17, Ub-rhodamine cleavage fluorescence, 3 h; inhibition, % at 50 µM; 6.5% of 47,000 active; AID 1645855
USP10 inh: blocks human USP10 ubiquitin-rhodamine cleavage; Q14694; purified USP10, Ub-rhodamine fluorescence, 60 min; inhibition, % at 20 µM; 1.1% of 47,000 active; AID 1645856
Target sequence (Q14694 whole entry, looked up): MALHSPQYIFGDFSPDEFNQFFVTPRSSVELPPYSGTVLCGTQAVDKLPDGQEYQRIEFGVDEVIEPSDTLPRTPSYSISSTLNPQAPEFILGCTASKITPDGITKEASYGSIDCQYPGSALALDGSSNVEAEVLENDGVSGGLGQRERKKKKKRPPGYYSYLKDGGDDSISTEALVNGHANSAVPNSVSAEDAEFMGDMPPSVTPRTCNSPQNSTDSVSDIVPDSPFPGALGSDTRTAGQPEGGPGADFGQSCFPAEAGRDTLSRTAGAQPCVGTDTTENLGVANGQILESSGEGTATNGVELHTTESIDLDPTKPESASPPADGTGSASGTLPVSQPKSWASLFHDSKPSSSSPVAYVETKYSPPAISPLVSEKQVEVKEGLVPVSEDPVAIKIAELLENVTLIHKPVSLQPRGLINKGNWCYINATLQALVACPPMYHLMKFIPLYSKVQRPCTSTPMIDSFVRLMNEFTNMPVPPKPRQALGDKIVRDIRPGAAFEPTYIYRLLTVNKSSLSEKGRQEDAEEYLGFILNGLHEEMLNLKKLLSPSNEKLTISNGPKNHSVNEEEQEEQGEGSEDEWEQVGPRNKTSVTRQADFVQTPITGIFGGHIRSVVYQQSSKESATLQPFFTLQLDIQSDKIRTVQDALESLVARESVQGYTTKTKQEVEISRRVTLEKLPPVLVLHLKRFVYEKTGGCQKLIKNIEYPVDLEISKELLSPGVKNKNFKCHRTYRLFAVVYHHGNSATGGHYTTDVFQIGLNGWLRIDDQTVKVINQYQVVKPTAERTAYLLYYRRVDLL
USP8 block: blocks human USP8 ubiquitin-rhodamine cleavage | inhibition, % at 20 µM | P40818 | AID 1645853 | 4.2% of 47,000 active | purified USP8, Ub-rhodamine cleavage fluorescence, 30 min
USP30 inh: blocks human USP30 ubiquitin-rhodamine cleavage; inhibition, % at 25 µM; AID 1645860; 5.3% of 47,000 active; purified USP30, Ub-rhodamine cleavage fluorescence; Q70CQ3
USP28 inh: blocks human USP28 ubiquitin-rhodamine cleavage; Q96RU2; inhibition, % at 25 µM; purified USP28, Ub-rhodamine cleavage fluorescence, 30 min; AID 1645857; 3% of 47,000 active
Numbers stand for hits; – = inactive; · = not tested or not shown. No stated cut-off is given here; in the data, active means inhibition above about 30%; inactive means the rest.

SMILES	USP17 inh	USP10 inh	USP8 block	USP30 inh	USP28 inh
CCC1CCCCN1C(=O)c1cc2c(=O)n3ccccc3nc2n1Cc1ccccc1 (centres undefined)	–	–	–	31	–
Cc1nc(-n2cc(C(=O)c3ccc4ccccc4c3)nn2)nc2c1CCC2	–	–	–	–	–
Cc1ccc(S(=O)(=O)N2CCN(c3c(C)n(C)c(=O)n(C)c3=O)CC2)cc1C	–	–	–	37.1	–
COc1cc2[nH]c3c(N4CCC(C(N)=O)(N5CCCCC5)CC4)ncnc3c2cc1OC	–	–	–	30	–
O=C1CN(C(=O)CC2CCCCC2)C(c2ccccc2)c2cc(Cl)ccc2N1 (centres undefined)	–	–	34	43	–
COc1ccc(CCNC(=O)CCCCn2c(=O)c3ccccc3n(Cc3cccc(F)c3)c2=O)cc1OC	60	–	–	55	–
COc1cc(C(C(=O)NC(C)(C)C)N(Cc2ccccc2Cl)C(=O)c2cccc(-n3cnnn3)c2)cc(OC)c1OC (centres undefined)	–	–	–	–	–
O=C(NC1CC1)c1cnn2c3c(cnc12)CCCC3	–	–	–	–	–
CC(CCC(=O)O)C1CCC2C3C(O)CC4CC(O)CCC4(C)C3CC(O)C12C (centres undefined)	–	–	–	–	–
CC(=O)C1=C(O)[C@@]2(O)C(=O)c3c(c(C)c4ccc(C)c(O)c4c3O)C[C@H]2[C@@H](N)C1=O	48.6	–	–	–	65.9
Clc1ccc(-c2noc(-c3cnccn3)n2)cc1	–	–	–	31	–
CC(=O)NC(Cc1ccccc1)c1nc2ccccc2n1Cc1ccccc1F (centres undefined)	–	–	–	–	–
COc1cc(C)ccc1-n1c(-c2ccc(F)cc2)cn2c3c(=O)n(C)c(=O)n(C)c3nc12	43	–	–	39	–
Cc1cc(NC(=O)CN2C(=O)C(=O)c3ccccc32)ccc1-n1ncnn1	–	–	32	–	–
O=C(Nc1ccc2c(c1)CCO2)N1CCCCCC1	–	–	–	–	–
CN(C)Cc1ccc(C(=O)Nc2ccc(-c3nccs3)cc2)cc1	–	–	–	–	88
COc1ccc(OC)c(-c2cn3ccn(-c4ccc(F)c(Cl)c4)c(=O)c3n2)c1	39	31	94	–	–
O=S(=O)(NCc1ccccn1)c1ccc(Cc2ncc(C(F)(F)F)cc2Cl)s1	–	–	–	–	–
Cc1ccc(S(=O)(=O)N(C)c2ccc(OCC(=O)Nc3ccc(N4CCN(C)CC4)cc3C)cc2)cc1	–	–	–	–	–
CC1(c2ncc(Cc3ccccc3F)o2)CCCN(C(=O)c2cncnc2)C1 (centres undefined)	–	–	–	–	–
Cc1cc2cc(CNC(=O)NC3CCCCC3)ccc2n1C	33	–	–	–	–
O=C(Oc1ccc2c3c(c(=O)oc2c1)CCC3)C(c1ccccc1)c1ccccc1	–	–	–	–	–
O=C(Cn1cc(C(=O)C(F)(F)F)c2cc(Br)ccc21)N1CCc2ccccc21	40	36	–	–	–
Cc1ccc(-c2noc(Cn3c(=O)[nH]c4cc5c(cc4c3=O)OCO5)n2)cc1	–	–	55.0	–	–
O=C(Cc1ccccc1[N+](=O)[O-])Nc1cnn(Cc2ccc(F)cc2)c1	–	–	–	32	–
SMILES	USP17 inh	USP10 inh	USP8 block	USP30 inh	USP28 inh
CCOC(=O)C1CCN(C(=O)c2cnc(-c3ccc(C)cc3)nc2-c2ccncc2)CC1	–	–	–	–	–
c1ccc(Cn2c(CNc3cccc4ccccc34)nc3ccccc32)cc1	–	–	58	–	–
COc1cccc(NC(=O)C(OC(=O)c2ccc3ccccc3n2)c2ccccc2)c1 (centres undefined)	–	–	–	–	–
CS(=O)(=O)N[C@H]1COC[C@@H]1N1CCCCC1	–	–	–	–	–
COc1ccc(C)cc1NC(=O)Cc1csc(NC(=O)c2ccc(=O)[nH]c2)n1	71	–	82	–	–
O=C(NC(c1ccccc1)c1nnc(N2CCOCC2)o1)c1ccccc1Cl (centres undefined)	–	–	–	–	–
CNC(=O)c1nc(C(=O)N2CCN(c3ccc(F)cc3)CC2)cs1	–	–	–	–	–
CCCOC(=O)c1cc(NC(=O)c2ccc(OCC)c(Cl)c2)ccc1N1CCOCC1	–	–	–	–	49
CC1(C)Cc2c(sc3nc(SCC(=O)Nc4ccccc4)nc(N)c23)CO1	–	–	–	–	31
CCN(c1ccc(NC(=O)COC(=O)c2cccnc2Nc2cccc(C(F)(F)F)c2)cc1)C(C)C	–	–	–	–	–
CN1[C@H]2CCN(CC3CC3)CC[C@@H]2Oc2ccccc2S1(=O)=O	–	–	–	–	–
Cc1cc(NC(=O)Cn2c(=O)n(CC3CCC(C(=O)NCCc4ccccc4)CC3)c(=O)c3ccccc32)n[nH]1 (centres undefined)	58	–	37	45	–
CC(C)(C)c1cnc(CN2CCCC2Cn2cncn2)o1 (centres undefined)	–	–	–	–	–
O=C(NC1CCN(Cc2ccccc2)CC1)c1[nH]nc2c1CCc1ccccc1-2	–	–	–	–	62
COc1ccc(-c2cc(C(=O)NCC(=O)O)no2)cc1	–	–	–	–	–
Cc1[nH]c(-c2nnc(C3CCC3)o2)c(C)c1S(=O)(=O)N1CCCCC1	–	–	–	–	–
O=c1c2cc(-c3ccccc3)sc2n(Cc2ccc(F)cc2)c(=O)n1-c1ccccc1	–	–	–	–	–
Cc1cc(C)cc(NC(=O)c2ccc(CSc3ncnc4nc[nH]c34)cc2)c1	–	–	–	–	–
COc1ccccc1CNC(=O)c1nnn(-c2ccc(Cl)cc2)n1	–	–	–	35	–
Cc1nc2sc3c(NCC(C)C)ncnc3c2c2c1COC(C)(C)C2	43	–	–	–	–
Cc1cccnc1NC(=O)CC(c1cccc(F)c1)n1cccc1 (centres undefined)	–	–	–	–	–
CCc1nc2cc3c(cc2n1CC(=O)N1CCCC1)OCCO3	–	–	–	–	–
COC(=O)c1cn(CC(=O)NCCOc2ccc(Cl)cc2)c2ccccc12	–	–	–	44	–
COCCNC(=O)c1ccc(-c2ccc(N3CCCCC3)nc2)cc1	68	–	–	31	–
Cc1ccc(-n2nnc(-c3noc(-c4ccccn4)n3)c2C)cc1	–	–	–	–	–
SMILES	USP17 inh	USP10 inh	USP8 block	USP30 inh	USP28 inh
CC(C)c1ccc(NCc2cc3cc4c(cc3[nH]c2=O)OCCO4)cc1	–	–	–	–	–
Cc1nc(NC(=O)c2nnn(-c3ccc(F)cc3)n2)sc1C	40	–	–	–	–
CCN(CC)c1ccc2nnc(CCC(=O)NCc3ccc(F)cc3)n2n1	–	–	–	–	–
Cc1ccccc1CNC(=O)c1cccc(-c2cnc(N3CCCC3)nc2)c1	–	–	–	32	–
Cc1nc2ncccc2c(=O)n1-c1ccc(NC(=O)c2ccc(F)cc2F)cc1	–	–	–	34	–
CC(NC(=O)c1c(O)c2cnn(Cc3ccccc3)c2[nH]c1=O)c1ccccc1 (centres undefined)	–	–	85.7	–	–
